Reference: PubChem BioAssay (NCI)
Compounds without any hit were thinned out: in the full panel of roughly 79,000, 15% have a hit. Activity calls are given as the source filed them. Cut-off read from the data, not from the text of the source: active = growth inhibition above about 70%; inactive = the rest.

How the values were obtained:
[1] = NCI Yeast Anticancer Drug Screen. Data for the rad50 strain (AID 155);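 note: 0% = growth of vehicle-only cultures of the same strain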; details: S. cerevisiae rad50 strain growth inhibition, active compounds read high; at 50.0 µM unless noted
Outline: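 Vehicle-treated cultures provide the reference for the growth inhibition reported for compound-exposed, repair-deficient yeast.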

[2] = NCI Yeast Anticancer Drug Screen. Data for the mec2-1 strain (AID 157); details: S. cerevisiae mec2-1 strain, active compounds read high; at 50.0 µM unless noted
Outline: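 Vehicle-treated cultures served as reference for growth inhibition of compound-exposed mec2-1 yeast.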

[3] = NCI Yeast Anticancer Drug Screen. Data for the sgs1 mgt1 strain (AID 161);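 note: 0% = growth of cultures given vehicle only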; details: S. cerevisiae sgs1 mgt1 strain, active compounds read high; at 50.0 µM unless noted
Outline: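 Mutant yeast exposed to compound; growth scored against vehicle-only wells.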

[4] = NCI Yeast Anticancer Drug Screen. Data for the cln2 rad14 strain (AID 165);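 note: 0% = growth equal to vehicle treated cultures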; details: S. cerevisiae cln2 rad14 strain, active compounds read high; at 50.0 µM unless noted
Outline: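 Each compound was tested on cln2 rad14 yeast. Inhibition of growth was calculated against vehicle-exposed controls.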

[5] = NCI Yeast Anticancer Drug Screen. Data for the bub3 strain (AID 167); details: S. cerevisiae bub3 mutant strain, active compounds read high; at 50.0 µM unless noted
Outline: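 Mutant yeast screening strain plus compound; vehicle-treated cultures serve as the 0% inhibition reference.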

[6] = NCI Yeast Anticancer Drug Screen. Data for the mlh1 rad18 strain (AID 175); details: S. cerevisiae mlh1 rad18 strain growth inhibition, active compounds read high; at 50.0 µM unless noted
Outline: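 Vehicle-treated cultures served as the reference for growth inhibition in a yeast strain carrying DNA damage repair alterations exposed to each compound.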

Measured: growth inhibition

Nc1ncc2c(n1)-c1ccccc1OC2
inactive: [1] -29.5% | [2] 2.8% | [3] -12.4% | [4] -1.4% | [5] -20.9% | [6] -10.4%

CN(Cc1cnc2nc(N)nc(N)c2n1)c1ccc(C(=O)NC(CCC(=O)OCc2c(Cl)cccc2Cl)C(=O)OCc2c(Cl)cccc2Cl)cc1 (stereo not given)
inactive: [1] 17.1% | [2] 9.2% | [3] 28.5% | [4] 36.2% | [5] 22.1% | [6] 24.5%

C=C(C)C(=NC(C)(C)C)Nc1ccc(C(=O)OCC)cc1
inactive: [1] -8.3% | [2] -5.6% | [3] -11.8% | [4] -21.2% | [5] -24.1% | [6] -45.6%

CCSc1[nH]c(Nc2nc(-c3ccccc3)n(-c3ccccc3)n2)c(C(N)=O)c1C(N)=O
inactive: [1] -16.9% | [2] 1.35% | [3] 7.8% | [4] -5.85% | [5] -9.75% | [6] 7%

O=C1NC(=S)S/C1=C/C=C/c1ccccc1
inactive: [1] -21.4% | [2] 3.8% | [3] 7.7% | [4] 15.9% | [5] -5.2% | [6] 25.9%

CC(=O)c1cc([N+](=O)[O-])ccc1OCC(=O)O
inactive: [1] 5.95% | [2] 4.85% | [3] 3.75% | [4] 1.85% | [5] 9.85% | [6] 9.6%

C/C=C/Cc1n[nH]c(=O)c2c(C)[nH]nc12
inactive: [1] -13% | [2] -13.4% | [3] -9.55% | [4] -13.8% | [5] -5.85% | [6] -17.9%

NCCS(=O)(=O)O
inactive: [1] 1.8% | [2] 8.7% | [3] 7.7% | [4] 19.8% | [5] -5.6% | [6] -6.95%

COc1cc(C2c3cc4c(c(OC5OC(CO)C(O)C5O)c3CC3COC(=O)C32)OCO4)cc(OC)c1OC (stereo not given)
inactive: [1] 34.4% | [2] 6.65% | [3] 17.9% | [4] 19.9% | [5] -0.95% | [6] 5.7%

Cc1ncc([N+](=O)[O-])n1CC(O)Cn1cnc([N+](=O)[O-])n1 (stereo not given)
inactive: [1] -19% | [2] -6.5% | [3] -1.75% | [4] -4.2% | [5] -4.35% | [6] -31.4%

O=C(Oc1ccccc1)C(=O)Oc1ccccc1
inactive: [1] -20.6% | [2] -24.9% | [3] -8.75% | [4] -15.4% | [5] -0.1% | [6] 6.4%

COc1cc(C2CC(C)(Nc3ccccc3)Oc3cc4c(cc32)OCO4)cc(OC)c1OC (stereo not given)
inactive: [1] -6.35% | [2] -13.7% | [3] -3.55% | [4] 4.95% | [5] 4.1% | [6] -14.2%

N#Cc1c[nH]c(=O)[nH]c1=O
inactive: [1] -25.3% | [2] -25.4% | [3] -13.4% | [4] 2.15% | [5] 1.85% | [6] -45.6%

COc1ccc(N=C2C(=Nc3ccc(OC)cc3)N(c3ccccc3)C(=S)N2N=C=C2Sc3ccccc3N2C)cc1
inactive: [1] -13.2% | [2] -24% | [3] -18.4% | [4] -8.3% | [5] -4.05% | [6] -32%

O=C(/C(Cl)=N/O)c1ccc(O)c(O)c1
inactive: [1] 30.3% | [2] 14.8% | [3] 18.2% | [4] 24.6% | [5] 47.2% | [6] 19.9%

Nc1nc(NCCO)c(NC=O)c(=O)[nH]1
inactive: [1] -11.6% | [2] 6% | [3] -2.6% | [4] -34.4% | [5] -13.8% | [6] -1.35%

CC1CC(=O)c2c(ccc3c2C(=O)c2cccc(O)c2C3=O)C1 (stereo not given)
inactive: [1] -3.55% | [2] -0.45% | [3] 40.2% | [4] 24.8% | [5] -1.05% | [6] 52.8%

O=C(C#Cc1ccccc1)Nc1ccccc1CC(c1c[nH]c2ccccc12)c1c[nH]c2ccccc12
inactive: [1] 0.75% | [2] -2.25% | [3] 1.55% | [4] 5.4% | [5] 8.85% | [6] -7.65%

COC1CCC2C3CCC(C3)C12 (stereo not given)
inactive: [1] 26.9% | [2] -2% | [3] 6.4% | [4] 5.05% | [5] -12.9% | [6] -10.2%

CSc1ncn(C)c1C(N)=O
inactive: [1] 0.1% | [2] 4.25% | [3] 1.5% | [4] -5.2% | [5] -3.25% | [6] 11.2%

Cc1ncc(CO)c(CO)c1OCC(O)CN1CCN(c2ccc(F)cc2)CC1 (stereo not given)
inactive: [1] -15.8% | [2] -2.65% | [3] -8.25% | [4] -41.2% | [5] -6.9% | [6] -0.45%

CN(C)CC1(C)CC/C(=C\c2ccc3c(c2)OCO3)C1=O (stereo not given)
inactive: [1] 58.4% | [2] 30.4% | [3] 45% | [4] 51.9% | [5] 29.9% | [6] 56%

CC(=O)Oc1c(I)cc(Cc2nc(C)oc2C)cc1I
inactive: [1] -41.1% | [2] -1.15% | [3] 6.5% | [4] 1% | [5] 6.8% | [6] -4.8%

COC(=O)CN(CC(=O)NCCCBr)C1CCCCC1N(CC(=O)OC)CC(=O)OC (stereo not given)
inactive: [1] -23.9% | [2] -17.1% | [3] 10.2% | [4] -23% | [5] -26.9% | [6] -22.7%

O=C(NCCCN1CCN(CCCNC(=O)Nc2ccc(N=Nc3ccccc3)cc2)CC1)Nc1ccc(N=Nc2ccccc2)cc1
inactive: [1] -0.95% | [2] 16.3% | [3] 0.65% | [4] -3.3% | [5] -1.8% | [6] 14.6%

O=c1[nH]c(=O)n(C2CC(O)C(CO)O2)cc1C#Cc1c(F)c(F)c(F)c(F)c1F (stereo not given)
inactive: [1] -17.2% | [2] -11.7% | [3] -16.4% | [4] 11.8% | [5] -13.8% | [6] 2.2%

CC(=C(C#N)C#N)c1csc2ccccc12
inactive: [1] 9.1% | [2] 14.8% | [3] -4.35% | [4] -34.5% | [5] -14.8% | [6] 21.9%

COc1c(Cl)cc(C(c2cc(Cl)c(OC)c(Cl)c2)C(Cl)(Cl)Cl)cc1Cl
inactive: [1] -11.7% | [2] -16.4% | [3] -13% | [4] -23.7% | [5] -3.95% | [6] 10.4%

CCCCCC#CC[C@@H](O)[C@@H](O)COCc1ccccc1
inactive: [1] 17.4% | [2] 8.6% | [3] 32.2% | [4] 29.2% | [5] -20.8% | [6] 9.9%

O=c1[nH]cnc2c1ncn2C1CCCO1 (stereo not given)
inactive: [1] -14.2% | [2] -3.3% | [3] -2.9% | [4] -24.1% | [5] 17.4% | [6] 0.9%

Clc1ccc(Oc2ncnc3nc[nH]c23)cc1
inactive: [1] 3.6% | [2] 5.75% | [3] 2.85% | [4] -1.35% | [5] -1.5% | [6] 23.5%

Nc1nc(-c2cc(Br)ccc2N=NN2CCCCC2)nc2ccc(Br)cc12
active: [1] 82.2% | [3] 79.5% | [6] 70.8%
inactive: [2] 37.2% | [4] 46% | [5] 22.3%

CC(=O)Nc1cccc(OC(=O)Nc2ccc(F)c(Cl)c2)c1
active: [3] 71.7% | [4] 70.7% | [6] 82%
inactive: [1] 57.6% | [2] 60.7% | [5] 56.8%

Cc1c(Cl)cccc1NC(=O)CCl
inactive: [1] 7.95% | [2] 32.1% | [3] 28.2% | [4] 5.75% | [5] -3.85% | [6] 16.2%

CC(C)C(C=O)C(O)(C(F)(F)F)C(F)(F)F (stereo not given)
inactive: [1] 2.3% | [2] -2.8% | [3] -30.6% | [4] 13.3% | [5] 22.3% | [6] 0.5%

CC1(C)OC2COC(OCc3ccccc3)C(OCc3ccccc3)C2O1 (stereo not given)
inactive: [1] 17.4% | [2] 8.1% | [3] 26.8% | [4] 7.35% | [5] -8.7% | [6] 19%

CC(=O)Nc1ccc(CCCc2ccc([N+](=O)[O-])cc2)cc1
inactive: [1] 3.15% | [2] 3.35% | [3] -10.9% | [4] -70.2% | [5] 1.6% | [6] 0%

N#CCN1CCc2ccccc2C1
inactive: [1] -8.45% | [2] -7.15% | [3] -6.65% | [4] -33.9% | [5] -11.7% | [6] -6%

O=C1c2ccccc2C(=O)N1CCCCCCS(=O)(=O)Cl
inactive: [1] 13.7% | [2] 10.9% | [3] -2.75% | [4] -16.9% | [5] -7.35% | [6] 0.55%

Clc1cccc(C2ON=C(c3ccccc3)N2C23CC4CC(CC(C4)C2)C3)c1Cl (stereo not given)
inactive: [1] 10.3% | [2] -6.55% | [3] 7.95% | [4] -13.5% | [5] -4% | [6] -3.95%
